The values that follow come from the supplement of paper PMC12819154, “High-throughput peptide-centric local stability assay extends protein–ligand identification to membrane proteins, tissues and bacteria” (Nature Structural & Molecular Biology, 2025).

Sequence of UniProt Q2NL51 (Q2NL51 whole entry): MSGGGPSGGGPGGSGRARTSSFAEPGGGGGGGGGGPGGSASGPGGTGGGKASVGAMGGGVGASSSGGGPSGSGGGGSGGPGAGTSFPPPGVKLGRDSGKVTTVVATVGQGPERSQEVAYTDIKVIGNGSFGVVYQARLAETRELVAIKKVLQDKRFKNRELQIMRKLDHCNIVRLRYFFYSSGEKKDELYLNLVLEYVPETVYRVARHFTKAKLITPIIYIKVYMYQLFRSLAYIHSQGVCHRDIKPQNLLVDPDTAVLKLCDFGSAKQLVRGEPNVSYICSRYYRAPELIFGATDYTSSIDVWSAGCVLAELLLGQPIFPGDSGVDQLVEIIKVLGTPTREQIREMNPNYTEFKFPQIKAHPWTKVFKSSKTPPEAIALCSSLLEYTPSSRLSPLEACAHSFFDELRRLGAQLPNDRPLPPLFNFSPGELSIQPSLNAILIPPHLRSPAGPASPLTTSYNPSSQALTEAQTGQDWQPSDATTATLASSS
Sequence of UniProt Q8CIE6 (Q8CIE6 whole entry): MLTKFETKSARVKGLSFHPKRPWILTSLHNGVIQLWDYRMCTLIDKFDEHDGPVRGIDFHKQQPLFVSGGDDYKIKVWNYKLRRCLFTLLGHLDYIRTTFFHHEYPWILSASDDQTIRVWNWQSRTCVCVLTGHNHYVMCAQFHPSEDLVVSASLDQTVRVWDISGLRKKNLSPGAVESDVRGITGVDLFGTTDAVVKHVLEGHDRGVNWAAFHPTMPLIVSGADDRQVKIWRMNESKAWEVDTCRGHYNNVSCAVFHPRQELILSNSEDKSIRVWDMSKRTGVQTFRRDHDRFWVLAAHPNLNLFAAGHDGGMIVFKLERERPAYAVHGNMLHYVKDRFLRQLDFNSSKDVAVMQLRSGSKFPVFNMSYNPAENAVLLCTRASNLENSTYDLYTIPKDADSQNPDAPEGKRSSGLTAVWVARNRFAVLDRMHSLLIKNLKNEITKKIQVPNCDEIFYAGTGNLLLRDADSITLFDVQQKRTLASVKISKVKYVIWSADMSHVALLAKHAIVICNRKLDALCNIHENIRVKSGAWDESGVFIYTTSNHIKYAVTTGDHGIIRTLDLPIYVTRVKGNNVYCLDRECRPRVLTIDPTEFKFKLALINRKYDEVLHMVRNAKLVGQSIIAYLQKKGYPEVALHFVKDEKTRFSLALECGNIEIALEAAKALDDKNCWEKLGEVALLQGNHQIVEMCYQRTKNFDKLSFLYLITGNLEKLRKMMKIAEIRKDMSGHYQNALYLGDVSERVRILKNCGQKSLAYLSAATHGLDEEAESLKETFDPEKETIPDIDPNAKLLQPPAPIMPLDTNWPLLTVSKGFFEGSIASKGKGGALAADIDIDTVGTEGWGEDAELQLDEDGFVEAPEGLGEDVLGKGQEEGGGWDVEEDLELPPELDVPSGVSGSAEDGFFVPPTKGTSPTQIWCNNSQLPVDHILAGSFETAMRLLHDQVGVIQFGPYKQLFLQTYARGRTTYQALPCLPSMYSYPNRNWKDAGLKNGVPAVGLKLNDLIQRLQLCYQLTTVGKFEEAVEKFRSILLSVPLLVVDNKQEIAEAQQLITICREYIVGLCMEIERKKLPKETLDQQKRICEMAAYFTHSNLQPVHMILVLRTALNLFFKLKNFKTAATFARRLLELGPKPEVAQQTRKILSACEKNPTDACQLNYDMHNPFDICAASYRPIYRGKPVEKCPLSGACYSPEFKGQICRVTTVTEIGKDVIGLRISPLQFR
Sequence of UniProt P70349 (P70349 whole entry): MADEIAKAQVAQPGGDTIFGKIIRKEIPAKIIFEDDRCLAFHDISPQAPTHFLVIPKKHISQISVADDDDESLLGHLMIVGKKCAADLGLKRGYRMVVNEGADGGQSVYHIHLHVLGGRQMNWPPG
Sequence of UniProt P43142 (P43142 whole entry): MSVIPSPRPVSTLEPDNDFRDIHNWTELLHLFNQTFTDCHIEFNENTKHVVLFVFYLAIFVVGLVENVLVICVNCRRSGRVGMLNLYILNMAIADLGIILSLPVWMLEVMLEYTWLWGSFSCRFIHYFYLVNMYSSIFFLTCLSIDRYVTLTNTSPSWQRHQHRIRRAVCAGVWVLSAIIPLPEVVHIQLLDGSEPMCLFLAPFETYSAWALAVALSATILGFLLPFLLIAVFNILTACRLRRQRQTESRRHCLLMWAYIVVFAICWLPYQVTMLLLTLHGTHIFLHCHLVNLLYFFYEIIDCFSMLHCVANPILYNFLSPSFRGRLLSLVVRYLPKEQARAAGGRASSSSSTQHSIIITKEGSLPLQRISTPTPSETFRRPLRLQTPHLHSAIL
Sequence of UniProt Q04899 (Q04899 whole entry): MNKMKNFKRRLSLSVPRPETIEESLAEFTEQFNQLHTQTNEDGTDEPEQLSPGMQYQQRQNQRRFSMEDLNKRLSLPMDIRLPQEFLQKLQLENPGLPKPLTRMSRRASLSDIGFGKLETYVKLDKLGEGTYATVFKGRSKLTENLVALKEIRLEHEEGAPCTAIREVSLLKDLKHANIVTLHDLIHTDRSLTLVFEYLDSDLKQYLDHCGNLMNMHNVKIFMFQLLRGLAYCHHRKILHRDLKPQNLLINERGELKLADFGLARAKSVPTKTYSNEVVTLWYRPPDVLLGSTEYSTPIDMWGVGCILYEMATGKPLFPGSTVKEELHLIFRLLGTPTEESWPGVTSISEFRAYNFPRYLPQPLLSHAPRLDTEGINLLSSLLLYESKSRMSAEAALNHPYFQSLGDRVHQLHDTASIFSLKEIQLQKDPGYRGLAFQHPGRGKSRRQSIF
Sequence of UniProt Q8CIN4 (Q8CIN4 whole entry): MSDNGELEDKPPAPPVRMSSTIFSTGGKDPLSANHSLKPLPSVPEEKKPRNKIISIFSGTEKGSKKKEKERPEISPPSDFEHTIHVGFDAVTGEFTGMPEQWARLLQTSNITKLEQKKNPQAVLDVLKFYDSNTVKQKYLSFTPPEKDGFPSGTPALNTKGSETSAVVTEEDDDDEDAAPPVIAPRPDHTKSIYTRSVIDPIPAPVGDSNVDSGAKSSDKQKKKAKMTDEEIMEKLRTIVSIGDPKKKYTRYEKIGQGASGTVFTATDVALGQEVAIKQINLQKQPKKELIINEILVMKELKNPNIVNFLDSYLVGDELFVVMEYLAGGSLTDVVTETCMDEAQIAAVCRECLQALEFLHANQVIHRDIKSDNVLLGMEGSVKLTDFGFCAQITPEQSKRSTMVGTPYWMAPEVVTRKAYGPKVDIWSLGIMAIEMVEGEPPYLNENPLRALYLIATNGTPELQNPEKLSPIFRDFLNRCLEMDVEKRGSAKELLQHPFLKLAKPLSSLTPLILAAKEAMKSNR
Sequence of UniProt Q9DCW4 (Q9DCW4 whole entry): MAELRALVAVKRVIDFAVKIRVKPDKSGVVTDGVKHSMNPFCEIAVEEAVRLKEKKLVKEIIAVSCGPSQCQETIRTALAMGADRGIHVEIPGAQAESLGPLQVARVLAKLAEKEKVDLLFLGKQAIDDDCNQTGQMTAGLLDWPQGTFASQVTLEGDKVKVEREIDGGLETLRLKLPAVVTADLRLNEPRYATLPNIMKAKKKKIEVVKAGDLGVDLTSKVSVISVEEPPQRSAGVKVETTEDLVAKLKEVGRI
Sequence of UniProt O70293 (O70293 whole entry): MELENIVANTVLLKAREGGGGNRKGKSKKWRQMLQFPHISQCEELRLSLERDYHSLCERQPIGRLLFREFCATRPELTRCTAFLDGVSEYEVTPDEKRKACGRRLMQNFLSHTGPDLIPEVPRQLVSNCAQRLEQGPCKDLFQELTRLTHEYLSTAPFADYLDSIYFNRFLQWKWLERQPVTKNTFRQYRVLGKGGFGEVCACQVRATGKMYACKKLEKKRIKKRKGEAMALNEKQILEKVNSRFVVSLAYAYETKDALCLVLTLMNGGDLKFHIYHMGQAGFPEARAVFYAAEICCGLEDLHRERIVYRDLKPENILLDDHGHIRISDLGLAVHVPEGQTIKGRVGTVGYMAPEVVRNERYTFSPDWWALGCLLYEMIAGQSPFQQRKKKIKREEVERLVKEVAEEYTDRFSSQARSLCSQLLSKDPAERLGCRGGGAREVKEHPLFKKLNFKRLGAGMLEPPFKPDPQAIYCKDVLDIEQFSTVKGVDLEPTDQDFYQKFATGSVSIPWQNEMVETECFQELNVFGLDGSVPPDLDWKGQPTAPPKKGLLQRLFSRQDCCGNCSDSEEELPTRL
Sequence of UniProt Q3UHJ0 (Q3UHJ0 whole entry, looked up): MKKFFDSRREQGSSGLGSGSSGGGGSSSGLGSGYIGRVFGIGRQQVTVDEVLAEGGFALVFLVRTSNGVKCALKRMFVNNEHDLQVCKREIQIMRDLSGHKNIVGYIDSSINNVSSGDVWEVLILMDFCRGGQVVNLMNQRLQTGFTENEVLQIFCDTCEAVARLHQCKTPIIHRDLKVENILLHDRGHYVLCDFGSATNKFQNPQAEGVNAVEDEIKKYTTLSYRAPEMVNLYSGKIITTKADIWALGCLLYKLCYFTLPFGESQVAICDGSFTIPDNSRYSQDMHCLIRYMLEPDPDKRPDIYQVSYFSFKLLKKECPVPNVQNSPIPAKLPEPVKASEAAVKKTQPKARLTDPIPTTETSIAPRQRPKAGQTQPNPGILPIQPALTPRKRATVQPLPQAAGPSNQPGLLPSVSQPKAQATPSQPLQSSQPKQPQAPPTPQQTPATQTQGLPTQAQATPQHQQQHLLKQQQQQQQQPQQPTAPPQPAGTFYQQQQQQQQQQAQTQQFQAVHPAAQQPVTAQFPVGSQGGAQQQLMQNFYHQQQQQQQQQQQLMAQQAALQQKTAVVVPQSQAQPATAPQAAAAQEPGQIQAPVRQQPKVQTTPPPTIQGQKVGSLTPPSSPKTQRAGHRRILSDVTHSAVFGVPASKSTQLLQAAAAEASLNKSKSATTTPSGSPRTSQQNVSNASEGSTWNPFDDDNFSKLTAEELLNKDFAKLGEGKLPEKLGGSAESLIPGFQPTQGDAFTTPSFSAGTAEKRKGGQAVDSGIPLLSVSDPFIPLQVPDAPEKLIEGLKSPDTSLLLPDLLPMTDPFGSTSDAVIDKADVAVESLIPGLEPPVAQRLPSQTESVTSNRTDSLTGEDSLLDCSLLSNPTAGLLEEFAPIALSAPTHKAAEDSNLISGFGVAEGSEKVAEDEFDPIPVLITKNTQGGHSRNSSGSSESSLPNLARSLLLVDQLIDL

Compound in this assay: CN[C@@H]1C[C@H]2O[C@@](C)([C@@H]1OC)n1c3ccccc3c3c4c(c5c6ccccc6n2c5c31)C(=O)NC4 [staurosporine]
The assay is described as follows: log2 fold change of tryptic peptide abundance, ligand vs vehicle (limited proteolysis) (log2 ratio); higher = more trypsin-susceptible (destabilized). To be noted: ligand concentration: 20 uM; sample: mouse liver crude lysate; replicate design: treated separately.
Take “UniProt Q64464 (peptide sequence: ALLSPTFTSGR, peptide start residue: 131)”: the log2 fold change was -0.724.

Regarding “UniProt Q80UW5 (peptide sequence: GAFGEVAVVR, peptide start residue: 80)”, the log2 fold change was -1.9.

As for “UniProt O55047 (peptide sequence: YLLLHLLGR, peptide start residue: 408)”, the log2 fold change was -1.75.

In the case of “UniProt Q9D517 (peptide sequence: GLPPLKYHLLPR, peptide start residue: 196)”, the log2 fold change was 0.633.

On to “UniProt Q80ZW0 (peptide sequence: YSLLAEIGR, peptide start residue: 207)”, for which the log2 fold change is -0.855.

Take “UniProt O35495 (peptide sequence: LADFGLAR, peptide start residue: 853)”: the log2 fold change is -1.69.

As to “UniProt P43142 (peptide sequence: YLPKEQAR, peptide start residue: 334)”, the log2 fold change was -0.325.

In the case of “UniProt Q9D0I9 (peptide sequence: GFDILGIKPVQR, peptide start residue: 648)”, the log2 fold change was 0.372.

As to “UniProt O54909 (peptide sequence: YLASYLKR, peptide start residue: 242)”, the log2 fold change was -1.31.

Consider “UniProt Q8CIE6 (peptide sequence: VTTVTEIGKDVIGLR, peptide start residue: 1203)”, for which the log2 fold change was -0.699.

In the case of “UniProt P24604 (peptide sequence: ELGSGLFGVVR, peptide start residue: 374)”, the log2 fold change was -0.989.

In the case of “UniProt P08226 (peptide sequence: LQAEIFQAR, peptide start residue: 262)”, the log2 fold change was 0.428.

In the case of “UniProt Q9DC28 (peptide sequence: FDDKPDYSYLR, peptide start residue: 260)”, the log2 fold change was -0.751.

For the target “UniProt Q91YX5 (peptide sequence: DQQLLVLKK, peptide start residue: 157)”, the log2 fold change worked out at 0.642.

Turning to “UniProt Q7TMY8 (peptide sequence: HLGYTLCK, peptide start residue: 3630)”, the log2 fold change worked out at 0.491.

As for “UniProt Q922S4 (peptide sequence: AMGNRPMEMMDR, peptide start residue: 838)”, the log2 fold change is 0.447.

For the target “UniProt Q9EQC1 (peptide sequence: DFYYQGLR, peptide start residue: 204)”, the log2 fold change is -0.862.

Take “UniProt P70349 (peptide sequence: IIFEDDR, peptide start residue: 31)”: the log2 fold change is -0.309.

Consider “UniProt O70293 (peptide sequence: EFCATRPELTR, peptide start residue: 69)”, for which the log2 fold change is -1.23.

Consider “UniProt Q8CIN4 (peptide sequence: TIVSIGDPK, peptide start residue: 238)”, for which the log2 fold change is -2.05.

Turning to “UniProt Q9D710 (peptide sequence: EFNLNELYQR, peptide start residue: 254)”, the log2 fold change is -0.349.

Take “UniProt Q5U5V2 (peptide sequence: ENFIWNLK, peptide start residue: 175)”: the log2 fold change is -0.924.

For “UniProt Q60772 (peptide sequence: LGNPEIAR, peptide start residue: 47)”, the log2 fold change came out at 0.494.

Regarding “UniProt Q91XF0 (peptide sequence: SSQIGAVVSR, peptide start residue: 164)”, the log2 fold change was determined as 1.44.

On to “UniProt Q60855 (peptide sequence: DLKPENILVDRDFHIK, peptide start residue: 138)”, for which the log2 fold change was 1.33.

Consider “UniProt Q9DCW4 (peptide sequence: VDLLFLGK, peptide start residue: 117)”, for which the log2 fold change is 0.27.

With “UniProt P02088 (peptide sequence: DFTPAAQAAFQK, peptide start residue: 122)”, the log2 fold change is 0.285.

As for “UniProt O89023 (peptide sequence: VNTEFMK, peptide start residue: 339)”, the log2 fold change was -0.234.

For “UniProt Q04899 (peptide sequence: HANIVTLHDLIHTDR, peptide start residue: 176)”, the log2 fold change is -3.35.

Consider “UniProt Q99J56 (peptide sequence: GGVSGFGVPPASMR, peptide start residue: 215)”, for which the log2 fold change was 0.327.

In the case of “UniProt Q9WTK7 (peptide sequence: SMTVVPYLEDLHGR, peptide start residue: 334)”, the log2 fold change is 1.41.

For the target “UniProt Q8JZR0 (peptide sequence: GYLKDPEK, peptide start residue: 503)”, the log2 fold change was found to be 0.616.

Consider “UniProt Q2NL51 (peptide sequence: LCDFGSAK, peptide start residue: 198)”, for which the log2 fold change is -4.01.

Consider “UniProt Q3UHJ0 (peptide sequence: DLKVENILLHDR, peptide start residue: 176)”, for which the log2 fold change was -4.22.

On to “UniProt O70589 (peptide sequence: FTSSPGLSTEDLKR, peptide start residue: 48)”, for which the log2 fold change was -2.83.

For the target “UniProt O89079 (peptide sequence: KYGVVLDEIKPSSAPELQAVR, peptide start residue: 65)”, the log2 fold change is -0.856.

With “UniProt P70697 (peptide sequence: FALPYIR, peptide start residue: 232)”, the log2 fold change was determined as 0.384.

Turning to “UniProt Q9ERE3 (peptide sequence: PTDFDFLK, peptide start residue: 32)”, the log2 fold change was -2.47.
